TDP1 cell CPT = DT40-hTDP1 cell growth loss with CPT; AID 686979; Potency, µM (top dose mostly 46.2 µM), for inactives: at the top dose activity change, negative = growth inhibition, usual class: inhibitors; hit rate 12% among 420,000; chicken DT40 Tdp1-/-;hTDP1 cells + 20 nM CPT, ATP luminescence, 48 h; further: potency means the concentration at half of the fitted maximal effect; nearly all actives have a fitted effect of over 55% in size
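Chicken DT40 Tdp1-/- cells complemented with human TDP1, 400 cells/well, exposed to compounds plus 20 nM camptothecin for at least 48 h at 37 C; viability read as ATP content by CellTiter-Glo luminescence.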
HT1080NT lethal = kills 2HG-producing HT-1080-NT fibrosarcoma cells. HT-1080-NT fibrosarcoma viability, CellTiter-Glo ATP luminescence, 48 h. Potency, µM (doses to about 46.1 µM), for the others: at the highest dose activity, negative = less viability, most hits filed as cytotoxic. hit rate 1.6% among 360,000. AID 686970;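 further: NT is the 2HG producing partner of a matched IDH1 knockdown line; potency means the concentration at half of the fitted maximal effect; 0% = DMSO-treated cells and -100% = media-only wells without cells; nearly all actives have a fitted effect of over 55% in size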
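Compounds were tested in concentration-response format on HT-1080-NT cells for 48 hours at 37 degrees C. Cell viability came from CellTiter-Glo luminescence; curves were classified by r2, response magnitude and activity.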
IL-1B inflam inh = blocks inflammasome-driven IL-1 beta release. AID 743279. hit rate 4.7% among 360,000. THP-1 LPS/ATP IL-1B secretion, AlphaLISA, 16 h; active compounds read low. activity change, % at 57.5 µM; in the data active means activity change below about -50%; inconclusive means mostly about -30% to -49%
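Secreted IL-1B measured by AlphaLISA bead assay after 16 h compound exposure of THP-1 cells; compounds (final up to 57.5 uM) added 1 h before LPS (250 ng/mL) and ATP (1.25 mM) stimulation; lower signal means less secretion.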
DT40 TDP1 no CPT = qHTS for Inhibitors of human tyrosyl-DNA phosphodiesterase 1 (TDP1): qHTS in cells in absence of CPT. DT40 Tdp1-/- hTDP1 cells, no CPT, ATP luminescence, 48 h. Potency, µM (highest dose often 46.2 µM), for the others: at the highest dose activity change, negative = growth inhibition, usual class: inhibitors. hit rate 15% among 420,000. AID 686978, 2013; further: potency means the concentration at half of the fitted maximal effect; nearly all actives have a fitted effect of over 55% in size
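No-CPT arm: Tdp1-/-;hTDP1 DT40 cells (400/well) plus compounds, incubated ≥48 hr at 37 °C. Readout CellTiter-Glo luminescence.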
HT1080 IDH1KD tx = kills HT-1080 cells with IDH1 knockdown | HT-1080 IDH1 knockdown viability, ATP luminescence, 48 h | Potency, µM (series often up to 46.1 µM), without a hit: at the highest dose activity, negative = toxicity, actives largely listed as cytotoxic | hit rate 2% among 360,000 | AID 686971;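 further: potency means the concentration at half of the fitted maximal effect; 0% = DMSO wells and -100% = cell-free medium wells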
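HT-1080-IDH1KD cells (IDH1 knocked down), 750/well in RPMI with 5% FBS, treated with compound 48 h at 37 degrees C. Viability by CellTiter-Glo luminescence, normalised to DMSO and no-cell wells; concentration-response curves classed.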
Active calls of the source: *; ? = inconclusive; · = not tested or not shown; [ ] = another dose, or the depositor's remark. In the library only some 19% were active in any assay of this set; here they are far more common. Unless noted, the call rests on the fitted dose curve; in most records, active means well fitted curve in the direction sought with a large enough effect; inconclusive means small, poorly fitted or top-dose-only effect, or another doubt; inactive means no such curve, though single readings can be large; an effect the other way counts as inactive or inconclusive. Unless noted, on the % scale 0 is the no-effect control and ±100 the full control effect.

SMILES | TDP1 cell CPT | HT1080NT lethal | IL-1B inflam inh | DT40 TDP1 no CPT | HT1080 IDH1KD tx
COc1cc(CN(C)CC2CCCN(CCc3ccccc3F)C2)cc(Cl)c1OC (configuration not stated) | ? | -25% | -84* | 26µM* | ?
Cc1cccc(N(C(=O)c2snc(C(N)=O)c2N)C(C(=O)NCC2CCCO2)c2ccc(N(C)C)cc2)c1 (configuration not stated) | 29µM* | 14% | -16 | ? | 14%
COc1ccccc1Cc1c(-c2ccco2)nc2c3ccccc3ccn12 | 23µM* | ? | -2 | 16µM* | ?
COc1nc(-c2ccccc2)cc(-c2ccc(OC)c(OC)c2)n1 | ? | -8% | -19 | 21µM* | ?
Cc1cccc(C)c1C(O)c1ncc(-c2cccc3ccccc23)[nH]1 (configuration not stated) | 21µM* | ? | -11 | 16µM* | ?
CCOC(=O)CNC(=O)CSc1nc(Cc2cccs2)nc2ccccc12 | ? | -15% | -11 | ? | -2%
CCN1CCN(c2nc(S(=O)(=O)c3ccc(C)cc3)c(Cl)s2)CC1 | -24% | -3% | -24 | ? | ?
CCN(CC)CCNC(C(=O)OCCC(C)C)c1ccccc1 (configuration not stated) | 9.4µM* | · | · | 5.3µM* | ·
COc1ccc(C(O)(C(C)C)C(CN2CCOCC2)c2ccc(Cl)cc2)cc1 (configuration not stated) | ? | -20% | -17 | 18µM* | 7%
COc1ccc(/C(C)=N/NC(=O)c2sccc2-n2cccc2)cc1 | -20% | 17% | -24 | ? | -1%
CN(C)C1=NCCN1CC1CCCC1 | -16% | 7% | 14 | -13% | 12%
CC(=O)c1cccc(NC(=O)c2nc(-c3ccccc3)n(-c3ccccc3)n2)c1 | 21µM* | · | · | 10µM* | ·
CC(C)CNC(=O)COC(=O)Cc1ccc(Cl)cc1 | 7% | 21% | 13 | 5% | 23%
COc1cc(OC)c(CN2CCC(Cc3ccccc3)CC2)cc1Br | ? | -26% | -58* | ? | -23%
CCc1cccc(CC)c1NC(=O)CCS(=O)(=O)c1ccc2c(c1)CCN2C(C)=O | -23% | · | · | -18% | ·
COc1ccc(C(=O)COc2ccc(F)cc2)c(O)c1C | 4% | -1% | -2 | -25% | 15%
CC1(C2CC2)NC(=O)N(CC(=O)Nc2ccccc2F)C1=O (configuration not stated) | -18% | -3% | -5 | 0% | -2%
C#CCNC(=O)C1=C[C@H](C)C[C@H](OCc2ccc(CO)cc2)O1 | -19% | 3% | -15 | -7% | 8%
Cc1ccccc1NNC(N)=S | 21µM* | 0% | ? | 23µM* | 0%
CC(C)CN1CCC2(CC1)CCN(C(=O)c1cccn1C)CC2 | 10% | · | · | -3% | ·
CCOC1=C2CN(S(=O)(=O)c3ccc(C)cc3)C(c3ccccc3)CC2N(S(=O)(=O)c2ccccc2Cl)C(c2ccccc2)C1 (configuration not stated) | 10% | 0% | -21 | -4% | -13%
COc1ccccc1N1CCN(S(=O)(=O)c2c(C)nc3sc(C)c(C)n3c2=O)CC1 | 21µM* | · | · | 21µM* | ·
O=C(NNc1nc(N2CCOCC2)nc(N2CCOCC2)n1)c1ccccc1 | ? | 8% | -1 | ? | 14%
